Active and inactive are the calls of the source. Unless noted, the rule behind the calls is not given here.
Columns and labels:
[1] = compound effects on lung adenocarcinoma cell viability – A549, calcein-AM fluorescence, 48 h, basal, profiling panel (AID 1162); conditions: higher = more signal; note: test concentration not given here
[2] = compound effects on differentiated 3T3-L1 adipocyte viability – cell-based, 3T3-L1 adipocytes, calcein-AM fluorescence, 48 h, basal, profiling panel (AID 1163); conditions: 3T3-L1 adipocytes viability, higher = more signal; note: test concentration not given here
[3] = compound effects on hepatocellular carcinoma cell viability – HepG2, calcein-AM fluorescence, 48 h, basal, profiling panel (AID 1164); conditions: higher = more signal; note: test concentration not given here
[4] = compound effects on multiple myeloma cell viability – MM1S, calcein-AM fluorescence, 48 h, basal, profiling panel (AID 1165); conditions: higher = more signal; note: test concentration not given here
[5] = calcein-AM signal in unstimulated myeloma cells – cell-based, calcein-AM fluorescence, 48 h, PK04 Diversity Set, profiling panel (AID 1166); conditions: RPMI8226 myeloma viability, higher = more signal;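 note: cells grown under basal conditions without added stimulus; test concentration not given here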
[6] = JC-1 mitochondrial signal, unstimulated HepG2 cells – cell-based, JC-1 fluorescence, 24 h, 100 nL compound, profiling panel (AID 1167); conditions: HepG2 mitochondrial potential, higher = more signal; note: test concentration not given here
[7] = JC-1 mitochondrial signal, unstimulated adipocytes – cell-based, JC-1 fluorescence, 3T3-L1 adipocytes, 24 h, 100 nL compound, profiling panel (AID 1168); conditions: JC-1 mitochondrial fluorescence, higher = more signal, called active from +8 up or from −8 down; note: test concentration not given here
[8] = JC-1 mitochondrial signal, unstimulated myeloma cells – cell-based, JC-1 fluorescence, RPMI8226, 24 h, 100 nL compound, profiling panel (AID 1169); conditions: JC-1 mitochondrial potential fluorescence, higher = more signal; note: test concentration not given here
[9] = JC-1 mitochondrial signal, unstimulated MM1S myeloma – cell-based, JC-1 fluorescence, 24 h, 100 nL compound, profiling panel (AID 1170); conditions: MM1S mitochondrial potential, higher = more signal; note: test concentration not given here
[10] = resazurin metabolic signal in A549 cells – cell-based, resazurin fluorescence, 24 h, PK04 Diversity Set, profiling panel (AID 1171); conditions: A549 viability, higher = more signal, called active from +8 up or from −8 down; note: test concentration not given here
[11] = resazurin metabolic signal in HepG2 cells – cell-based, resazurin fluorescence, 24 h, PK04 Diversity Set, profiling panel (AID 1172); conditions: HepG2 viability, higher = more signal; note: test concentration not given here
[12] = budding yeast growth changes without added modifier – OD600, strain BY4716, 24 h, basal condition, primary screen (AID 1173); conditions: S. cerevisiae BY4716 growth, OD600, 24 h; higher = more signal, called active from +8 up or from −8 down
[13] = viability profiling in MM1S myeloma cells – cell-based, resazurin fluorescence, basal, 24 h, PK04 Diversity Set, profiling panel (AID 1174); conditions: higher = more signal, called active from +8 up or from −8 down; note: test concentration not given here
[14] = target: Dihydroorotate dehydrogenase (quinone), mitochondrial (Plasmodium falciparum (isolate 3D7)) (UniProt Q08210); experiment: inhibition of P. falciparum DHODH – biochemical, C-terminal His tag, absorbance 600 nm, primary screen (AID 1175); conditions: PfDHODH enzyme, DCIP absorbance 600 nm; higher = more signal, called active from +8 up or from −8 down;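 note: recombinant parasite enzyme with a five histidine tag at its C terminus; test concentration not given here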
Sequence of Dihydroorotate dehydrogenase (quinone), mitochondrial (Plasmodium falciparum (isolate 3D7)) (Q08210 whole entry, looked up): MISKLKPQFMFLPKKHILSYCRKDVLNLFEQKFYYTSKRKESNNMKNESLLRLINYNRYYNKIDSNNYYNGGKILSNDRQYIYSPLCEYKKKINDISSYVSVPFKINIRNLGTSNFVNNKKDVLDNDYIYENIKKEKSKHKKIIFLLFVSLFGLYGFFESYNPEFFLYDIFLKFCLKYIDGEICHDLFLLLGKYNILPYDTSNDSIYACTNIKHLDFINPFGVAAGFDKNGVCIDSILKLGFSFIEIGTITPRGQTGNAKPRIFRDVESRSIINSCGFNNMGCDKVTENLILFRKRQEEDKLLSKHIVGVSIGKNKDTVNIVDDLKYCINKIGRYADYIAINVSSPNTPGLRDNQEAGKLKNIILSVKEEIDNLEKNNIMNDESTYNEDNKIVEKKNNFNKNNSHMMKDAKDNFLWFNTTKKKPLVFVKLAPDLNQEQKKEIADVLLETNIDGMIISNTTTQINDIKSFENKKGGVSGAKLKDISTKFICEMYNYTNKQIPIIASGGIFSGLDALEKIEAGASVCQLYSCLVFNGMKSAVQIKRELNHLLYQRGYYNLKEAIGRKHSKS

[15] = inhibition of PAO1 biofilm formation – strain PAO1, LB-PBS medium, absorbance 600 nm, primary screen (AID 1176); note: test concentration not given here; conditions: P. aeruginosa PAO1 growth/biofilm, A600, 12 h; higher = more signal
[16] = growth modulation of vineyard yeast isolate – strain RM11-1a, OD600, basal, 24 h, primary screen (AID 1177);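 note: cultures grown under basal conditions with no added stressor; test concentration not given here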; conditions: S. cerevisiae RM11-1a growth, OD600, 24 h; higher = more signal, called active from +8 up or from −8 down
[17] = growth of efflux-deficient E. coli DRC39 – strain DRC39, OD650, 24 h, E. coli filamentation inducers, primary screen (AID 1178);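 note: growth measured as culture turbidity by optical density at 650 nm; test concentration not given here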; conditions: E. coli DRC39 acrAB, higher = more signal, called active from +8 up or from −8 down
[18] = growth of efflux-deficient E. coli DRC39 – strain DRC39, OD650, 48 h, E. coli filamentation inducers, primary screen (AID 1179);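 note: screen aims at cell division blockers that make cells filament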; conditions: E. coli DRC39 delta-acrAB growth, higher = more signal, called active from +8 up or from −8 down
[19] = viability profiling in RPMI8226 myeloma cells – cell-based, resazurin fluorescence, basal, 24 h, PK04 Diversity Set, profiling panel (AID 1180); conditions: higher = more signal;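 note: RPMI8826 multiple myeloma cell line at 5000 cells per well; test concentration not given here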
[20] = target: E3 ubiquitin-protein ligase XIAP (Homo sapiens) (UniProt P98170); experiment: small molecules binding XIAP protein – biophysical, small-molecule microarray, fluorescence 635 nm, primary screen (AID 1181); conditions: higher = more signal;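 note: score merges 667 nm emission and signal to noise over triplicate slides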
Sequence of E3 ubiquitin-protein ligase XIAP (Homo sapiens) (P98170 whole entry, looked up): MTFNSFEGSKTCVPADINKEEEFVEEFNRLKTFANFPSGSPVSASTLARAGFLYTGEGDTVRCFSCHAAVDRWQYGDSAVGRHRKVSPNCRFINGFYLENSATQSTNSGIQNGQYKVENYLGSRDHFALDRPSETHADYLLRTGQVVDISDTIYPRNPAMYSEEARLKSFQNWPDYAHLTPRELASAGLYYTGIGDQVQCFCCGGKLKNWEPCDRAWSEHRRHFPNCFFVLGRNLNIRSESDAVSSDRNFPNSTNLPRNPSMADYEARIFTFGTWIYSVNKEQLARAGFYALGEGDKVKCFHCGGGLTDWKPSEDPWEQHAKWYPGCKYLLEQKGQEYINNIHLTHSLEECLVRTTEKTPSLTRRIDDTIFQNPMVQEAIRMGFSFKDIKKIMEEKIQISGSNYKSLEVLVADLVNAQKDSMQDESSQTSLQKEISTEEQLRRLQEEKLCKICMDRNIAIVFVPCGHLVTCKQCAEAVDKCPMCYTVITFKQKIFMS

Structure (SMILES) | z-score [1] | z-score [2] | z-score [3] | z-score [4] | z-score [5] | z-score [6] | z-score [7] | z-score [8] | z-score [9] | z-score [10] | z-score [11] | z-score [12] | z-score [13] | composite z-score [14] | z-score [15] | z-score [16] | z-score [17] | z-score [18] | z-score [19] | composite z-score [20]
COCCCNC(=O)[C@@H]1c2ccccc2C(=O)N(Cc2ccc(OC(F)(F)F)cc2)[C@H]1c1ccc(CO)cc1 | 0.927 | -0.704 | 0.198 | -0.0583 | 0.317 | 1.75 | -0.436 (inactive) | -0.604 | -0.29 | 0.469 (inactive) | 0.201 | 0 (inactive) | -0.148 (inactive) | 0.228 (inactive) | 0.801 (inactive) | -1.06 (inactive) | 0.454 (inactive) | -0.34 (inactive) | 0.116 | -0.219
COCCCNC(=O)[C@@]1(Sc2ccc(C)cc2)CC(=O)N(Cc2ccccc2C(F)(F)F)[C@@H]1c1ccc(CO)cc1I | -0.172 | 0.224 | 0.245 | -3.18 | -2.36 | -0.33 | -0.101 (inactive) | -0.339 | -1.33 | -0.731 (inactive) | -1.07 | -2.19 (inactive) | -2.56 (inactive) | 0.0681 (inactive) | 0.0993 (inactive) | -1.2 (inactive) | -0.473 (inactive) | 0.0799 (inactive) | -2.75 | 0.419
COc1ccc([Si](C)(C)[C@H]2[C@H](CCO)O[C@@]3(C(=O)N(Cc4ccc(NC(=O)[C@H](C)O)cc4)c4ccccc43)[C@@H]2C)cc1 | -3.33 | 1.36 | -4.58 | -2.64 | -4.47 | -2.19 | 0.843 (inactive) | -1.11 | -2.31 | -5.03 (inactive) | -4.93 | 0.532 (inactive) | -8.02 (active) | -0.0575 (inactive) | -0.753 (inactive) | 3.05 (inactive) | -0.106 (inactive) | -0.802 (inactive) | -6.21 | -0.0592
CC(C)=CCCC(C)=CC(O)C1C=CC2C(=O)NC(=O)C2N1Nc1ccc(Cl)cc1Cl (stereo not given) | -0.483 | -0.0042 | -1.62 | -3.76 | -4.11 | -3.49 | -0.947 (inactive) | -0.238 | -0.506 | -0.577 (inactive) | -1.66 | -4.77 (inactive) | -1.56 (inactive) | 0.112 (inactive) | 1.01 (inactive) | 0.432 (inactive) | -0.0552 (inactive) | -0.797 (inactive) | -1.73 | -0.0326
O=C1O[C@@H](c2ccccc2)[C@@H](c2ccccc2)N2[C@@H](c3ccc(OCCO)cc3)[C@]3(C(=O)Nc4ccc(C#CC5(O)CCCCCC5)cc43)[C@@H](C(=O)O)[C@H]12 | 0.942 | 0.297 | 1.36 | 0.213 | 0.342 | -0.969 | -0.448 (inactive) | -0.169 | 0.0439 | 1.12 (inactive) | -0.253 | -0.431 (inactive) | 1.12 (inactive) | -2.17 (inactive) | 1.27 (inactive) | 3.11 (inactive) | 0.876 (inactive) | 1.06 (inactive) | -0.121 | -0.148
C=CCC(OC(C)=O)[C@@H]1[C@@H](N(Cc2cc3ccccc3o2)C(=O)Cc2ccc(OC)cc2)c2cc(OCCCO)ccc2N1C(=O)c1ccc2ccccc2n1 (stereo not given in full) | 0.542 | 1.46 | 1.26 | 0.307 | -1.63 | 2.31 | -0.106 (inactive) | -0.617 | 0.576 | -0.719 (inactive) | -1.11 | -0.791 (inactive) | 0.472 (inactive) | 0.278 (inactive) | 0.268 (inactive) | -0.266 (inactive) | 0.945 (inactive) | 0.346 (inactive) | -0.0391 | -0.058
COc1ccc(C(O)C2C=CC3C(=O)N(c4ccccc4)C(=O)C3N2Nc2ccc([N+](=O)[O-])cc2)c2ccccc12 (stereo not given) | -0.826 | -1.07 | -0.39 | -0.517 | -0.54 | -2.27 | -1.08 (inactive) | -0.344 | -1.32 | 0.604 (inactive) | 0.248 | 0.0244 (inactive) | -0.121 (inactive) | 0.767 (inactive) | 2.53 (inactive) | 0.0842 (inactive) | -0.901 (inactive) | -0.219 (inactive) | -0.322 | 0.312
CCCCN1CC=CC23O[C@@H]4/C=C\CCCOC(=O)C4[C@H]2C(=O)N(C(CO)C(C)C)[C@@H]3C1=O (stereo not given in full) | 0.374 | 0.265 | -0.0249 | 0.201 | 0.463 | -0.945 | -0.525 (inactive) | -0.4 | -0.608 | -0.61 (inactive) | -0.101 | 0.259 (inactive) | -0.289 (inactive) | -1.4 (inactive) | -0.0432 (inactive) | -0.427 (inactive) | 0.116 (inactive) | -0.091 (inactive) | -0.235 | -0.0393
COC(=O)[C@]1(CCC(=O)OC(C)(C)C)N=C(c2ccc(OCCCO)cc2)O[C@@H]1c1ccccc1N=[N+]=[N-] | -1.31 | 1.25 | -0.527 | -2.84 | -3.53 | 0.874 | 1.78 (inactive) | -1.02 | -1.57 | -1.46 (inactive) | -0.223 | 0.887 (inactive) | -2.56 (inactive) | 0.878 (inactive) | 1.31 (inactive) | 2.29 (inactive) | 0.844 (inactive) | 0.182 (inactive) | -2.15 | 0.0037
CC(C)C(=C=CC[C@H](O)c1ccccc1OCCO)C[C@H](O)COCc1ccccc1 | 0.827 | -0.0066 | 0.245 | -2.9 | -1.15 | -0.0954 | -0.307 (inactive) | -0.823 | -0.662 | -0.0334 (inactive) | -0.0813 | -1.07 (inactive) | -0.271 (inactive) | -2.12 (inactive) | 0.731 (inactive) | -0.154 (inactive) | -0.145 (inactive) | -0.306 (inactive) | -0.921 | 0.17
COc1cc(CO)cc(I)c1O[C@H]1C=C(C(=O)NCCO)C[C@@H](NC2CCCCCC2)[C@@H]1O | -0.226 | -0.174 | 0.806 | -3.23 | -0.334 | 1.09 | 0.426 (inactive) | -0.441 | -3.21 | 0.406 (inactive) | 0.371 | -4.02 (inactive) | 0.115 (inactive) | 1.11 (inactive) | -0.896 (inactive) | 0.77 (inactive) | 0.901 (inactive) | 0.12 (inactive) | 0.215 | -0.11
O=C1N(Cc2ccccc2)c2ccccc2C[C@@]12COC(c1ccc(OCCCO)cc1)=N2 | -0.633 | 0.629 | -0.409 | -2.94 | -1.19 | -1.08 | -0.382 (inactive) | -0.907 | -0.589 | 1.41 (inactive) | 0.792 | -0.248 (inactive) | -1.61 (inactive) | 0.0144 (inactive) | 1.39 (inactive) | 0.903 (inactive) | 1.17 (inactive) | -0.187 (inactive) | 0.712 | 0.0578
C=CCOC(=O)[C@@H]1[C@H]2C(=O)O[C@H](c3ccccc3)[C@H](c3ccccc3)N2[C@H](c2ccc(OCCOC(=O)[C@H]3C[C@H]4C(=O)N[C@@H](CCCCN(C)C)C(=O)N4[C@H]3c3ccc(O)cc3)cc2)[C@@]12C(=O)Nc1ccc(I)cc12 | -0.191 | -0.357 | 0.278 | -0.644 | -1.11 | 0.309 | 1.33 (inactive) | -0.35 | -0.933 | 0.923 (inactive) | -0.148 | -0.679 (inactive) | -0.467 (inactive) | -2.47 (inactive) | 1.34 (inactive) | 1.6 (inactive) | -0.466 (inactive) | 0.236 (inactive) | -0.431 | -0.224

Reference: PubChem BioAssay
